The results in this text go back to ChEMBL document CHEMBL1961873, “Compounds: GSK PKIS; Assays: Nanosyn kinase panel” (2012).

Assay [1] concerns the target CDK3/Cyclin E (Homo sapiens) (UniProt P24864+Q00526). The settings on record: at 1 µM.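 Also: each figure is a mean percent inhibition of the CDK3/cyclin E complex.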
Assay [2] deals with Cyclin-dependent kinase 4 (Homo sapiens) (UniProt P11802). The following applies: at 0.1 µM.
Assay [3] has the same target. The following applies: at 1 µM.
Assay [4] deals with Cyclin-dependent kinase 5 (Homo sapiens) (UniProt Q00535). The settings on record: at 0.1 µM.
The target is the same in assay [5]. The following applies: at 1 µM.
Assay [6] concerns the target Cyclin-dependent kinase 6 (Homo sapiens) (UniProt Q00534). The settings on record: at 0.1 µM.
The target is the same in assay [7]. The following applies: at 1 µM.
Assay [8] has as its target Dual specificity protein kinase CLK2 (Homo sapiens) (UniProt P49760). The following applies: at 0.1 µM.
For assay [9] the target is unchanged. The settings on record: at 1 µM.
The target of assay [10] is Dual specificity protein kinase CLK3 (Homo sapiens) (UniProt P49761). The following applies: at 0.1 µM.

Values joined by “and” are separate entries in the source; they are usually repeats but may differ in a detail not shown here. Equal entries are not always repeated.

Dual specificity protein kinase CLK3 (Homo sapiens), sequence (P49761 whole entry, looked up): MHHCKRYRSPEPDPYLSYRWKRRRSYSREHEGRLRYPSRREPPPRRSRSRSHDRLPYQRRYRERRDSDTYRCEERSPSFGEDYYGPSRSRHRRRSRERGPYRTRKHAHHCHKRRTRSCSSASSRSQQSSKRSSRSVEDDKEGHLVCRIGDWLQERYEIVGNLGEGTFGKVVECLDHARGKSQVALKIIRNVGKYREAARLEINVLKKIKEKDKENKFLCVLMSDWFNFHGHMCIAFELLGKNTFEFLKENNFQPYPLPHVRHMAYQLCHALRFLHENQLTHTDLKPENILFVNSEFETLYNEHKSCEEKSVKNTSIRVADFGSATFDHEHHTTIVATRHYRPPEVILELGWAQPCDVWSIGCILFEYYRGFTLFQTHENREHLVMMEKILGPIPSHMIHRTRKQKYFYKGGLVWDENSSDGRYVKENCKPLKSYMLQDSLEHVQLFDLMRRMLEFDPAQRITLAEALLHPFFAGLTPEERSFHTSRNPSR
Cyclin-dependent kinase 6 (Homo sapiens), sequence (Q00534 whole entry): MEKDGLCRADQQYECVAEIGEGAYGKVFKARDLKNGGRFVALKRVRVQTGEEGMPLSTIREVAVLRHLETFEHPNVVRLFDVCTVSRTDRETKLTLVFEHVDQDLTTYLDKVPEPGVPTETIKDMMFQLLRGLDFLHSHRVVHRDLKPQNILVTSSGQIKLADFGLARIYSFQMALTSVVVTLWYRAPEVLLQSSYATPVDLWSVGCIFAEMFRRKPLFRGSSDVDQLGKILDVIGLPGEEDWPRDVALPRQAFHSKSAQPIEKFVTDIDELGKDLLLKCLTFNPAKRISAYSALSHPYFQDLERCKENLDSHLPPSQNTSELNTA
Cyclin-dependent kinase 4 (Homo sapiens), sequence (P11802 whole entry): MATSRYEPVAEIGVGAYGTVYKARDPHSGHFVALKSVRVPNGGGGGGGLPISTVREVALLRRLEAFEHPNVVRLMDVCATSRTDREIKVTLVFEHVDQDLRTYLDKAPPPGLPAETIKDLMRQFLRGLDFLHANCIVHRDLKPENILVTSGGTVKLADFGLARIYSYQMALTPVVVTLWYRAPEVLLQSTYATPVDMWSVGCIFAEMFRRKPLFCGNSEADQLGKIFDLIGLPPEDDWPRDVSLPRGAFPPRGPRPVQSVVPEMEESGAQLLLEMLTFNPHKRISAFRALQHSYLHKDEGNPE
CDK3/Cyclin E (Homo sapiens), sequence (P24864 whole entry, looked up): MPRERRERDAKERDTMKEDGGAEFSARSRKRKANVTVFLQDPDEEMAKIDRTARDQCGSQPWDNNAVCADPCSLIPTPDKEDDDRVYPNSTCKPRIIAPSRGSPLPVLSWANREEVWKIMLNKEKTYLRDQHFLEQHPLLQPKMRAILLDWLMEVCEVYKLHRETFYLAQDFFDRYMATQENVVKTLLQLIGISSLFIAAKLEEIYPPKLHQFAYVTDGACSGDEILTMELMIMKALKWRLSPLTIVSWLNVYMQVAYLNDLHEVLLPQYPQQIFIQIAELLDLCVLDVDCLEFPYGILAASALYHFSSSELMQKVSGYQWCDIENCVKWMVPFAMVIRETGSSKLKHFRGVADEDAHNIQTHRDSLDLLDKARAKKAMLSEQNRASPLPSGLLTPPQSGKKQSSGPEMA
CDK3/Cyclin E (Homo sapiens), sequence (Q00526 whole entry, looked up): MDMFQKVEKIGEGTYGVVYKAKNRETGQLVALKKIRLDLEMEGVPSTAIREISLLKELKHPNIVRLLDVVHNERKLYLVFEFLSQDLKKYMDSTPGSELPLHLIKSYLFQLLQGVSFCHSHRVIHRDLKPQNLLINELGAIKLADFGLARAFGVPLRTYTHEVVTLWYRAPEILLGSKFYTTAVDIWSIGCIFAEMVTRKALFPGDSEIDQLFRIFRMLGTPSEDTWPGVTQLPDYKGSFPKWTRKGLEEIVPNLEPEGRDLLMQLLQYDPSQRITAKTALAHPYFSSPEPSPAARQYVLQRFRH
Dual specificity protein kinase CLK2 (Homo sapiens), sequence (P49760 whole entry, looked up): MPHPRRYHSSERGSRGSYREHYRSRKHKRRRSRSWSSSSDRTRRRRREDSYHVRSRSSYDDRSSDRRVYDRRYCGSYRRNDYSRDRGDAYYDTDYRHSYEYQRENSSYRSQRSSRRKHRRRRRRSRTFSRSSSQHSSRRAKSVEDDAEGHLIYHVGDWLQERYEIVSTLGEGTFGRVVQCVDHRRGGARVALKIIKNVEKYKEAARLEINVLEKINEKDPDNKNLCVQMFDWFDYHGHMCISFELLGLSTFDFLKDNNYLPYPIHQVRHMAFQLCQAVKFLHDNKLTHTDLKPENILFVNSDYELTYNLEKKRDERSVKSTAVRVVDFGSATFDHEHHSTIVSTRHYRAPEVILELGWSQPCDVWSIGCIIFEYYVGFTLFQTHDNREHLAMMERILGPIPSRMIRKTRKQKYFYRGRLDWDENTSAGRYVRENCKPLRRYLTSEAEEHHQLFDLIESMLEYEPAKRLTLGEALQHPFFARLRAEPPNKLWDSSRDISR
Cyclin-dependent kinase 5 (Homo sapiens), sequence (Q00535 whole entry, looked up): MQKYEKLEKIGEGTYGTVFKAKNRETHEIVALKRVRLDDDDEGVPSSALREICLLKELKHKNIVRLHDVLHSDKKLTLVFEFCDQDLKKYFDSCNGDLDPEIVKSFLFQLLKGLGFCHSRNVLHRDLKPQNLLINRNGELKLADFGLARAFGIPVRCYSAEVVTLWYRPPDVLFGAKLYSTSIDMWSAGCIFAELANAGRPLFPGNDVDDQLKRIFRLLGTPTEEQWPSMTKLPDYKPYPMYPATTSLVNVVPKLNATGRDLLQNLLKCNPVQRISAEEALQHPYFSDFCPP

Consider `CCS(=O)(=O)c1ccc(OC)c(Nc2ncc(-c3cccc(F)c3)o2)c1`, for which the inhibition in assay [1] is -2.15%; in [2], 2.69%; in assay [3], 4.19%; in assay [4], 0.21%; in [5], 1.39%; in [6], 3.05%. The inhibition in [7] came to 1.82%; in assay [8], 13%; in [9], 63.1%; in assay [10], 2.49%.
For the compound `CC1=C(C(=O)Nc2ccc3[nH]nc(C)c3c2)C(c2ccc(C(F)(F)F)cc2)CC(=O)N1` (stereo not given), the inhibition came to 1.51% in assay [1]; 4.22% in assay [2]; 7.29% in assay [3]; 2.58% in [4]; 6.22% in assay [5]; 7.14% in [6]. For the same compound, the inhibition was 10.2% in assay [7], 1.85% in assay [8], 9.04% in [9] and 2.28% in [10].
In the case of `CN1CCN(Cc2ccc(-c3cc4ncnc(Nc5ccc(OCc6cccc(F)c6)c(Cl)c5)c4s3)o2)CC1`, the inhibition in [1] was -0.88% and -0.53%; in assay [2], 0.41% and 3.55%; in assay [3], 4.82% and 8.07%; in assay [4], 1.3% and 1.22%; in assay [5], 2.71% and 2.36%; in assay [6] it was -3.55% and 3.09%. The inhibition in [7] is -1.42% and 9.4%; in [8], -0.35% and 2.37%; in assay [9], -0.11% and 1.21%; in assay [10], -0.14% and 1.15%.
For `N#Cc1ccc2c(-c3ccnc(NC4CC4)n3)c(-c3ccc(F)cc3)nn2c1`, the inhibition in assay [1] is -1.23%; in [2] it was -0.21%; in assay [3] it was 1.61%; in assay [4], -0.1%; in assay [5] it was -0.13%; in [6], -1.07%. Moreover, the inhibition is 2.32% in assay [7], -0.43% in assay [8], -1.71% in assay [9] and -0.22% in assay [10].
For the compound `CS(=O)(=O)Nc1ccc(-c2ccc3c(NC(=O)C4CC4)n[nH]c3c2)cc1`, the inhibition was determined as 6.25% in [1]; 2.19% in [2]; 6.78% in [3]; 0.45% in [4]; 1.18% in assay [5]; 7.5% in assay [6]. In addition, the inhibition in assay [7] turned out to be 36.3%; in assay [8], 0.87%; in assay [9], 3.05%; in assay [10] it was 1.51%.
On to `CC1(C)CC(n2cnc(-c3ccc(F)cc3)c2-c2ccnc(N)n2)CC(C)(C)N1`, for which the inhibition in assay [1] is -0.65%; in [2], 1.99%; in assay [3], 2.08%; in assay [4] it was 0.25%; in [5], 0.14%; in [6] it was -2.02%. Further, the inhibition in assay [7] came out at 1.29%; in [8], 0.85%; in [9], 0.02%; in assay [10], 0.82%.
In the case of `CC1=C(C(=O)Nc2ccc3[nH]ncc3c2)C(c2ccc(F)cc2)N=C(c2ccc(C(F)(F)F)nc2)N1` (stereo not given), the inhibition in [1] is 1.96%; in assay [2], 2.27%; in assay [3] it was 2.07%; in assay [4], 0.56%; in assay [5] it was 0.43%; in assay [6] it was 2.17%. Also, the inhibition in assay [7] was 1.9%; in assay [8] it was 0.46%; in [9] it was -0.11%; in assay [10], 1.34%.
For `c1ccc(-c2n[nH]cc2-c2ccnc(-c3ccc(OCCn4ccnc4)cc3)c2)nc1`, the inhibition worked out at 0.94% in [1]; 1.86% in assay [2]; 6.97% in assay [3]; 1.11% in [4]; 4.49% in assay [5]; 1.43% in assay [6]. Moreover, the inhibition in [7] amounted to 10%; in [8] it was 0.61%; in assay [9] it was 1.21%; in [10], 3.95%.
On to `CCCNc1cccc(-n2ncc3c(N/N=C/c4ccncc4)ncnc32)c1`, for which the inhibition in assay [1] was 9.63%; in [2], 0.2%; in assay [3], 9.54%; in [4], 1.35%; in [5], 12.6%; in assay [6] it was 3.25%. The inhibition in assay [7] was 10.1%; in assay [8], 3.08%; in assay [9], 10.9%; in assay [10], 0.61%.
For the compound `Nc1nccc(-c2c(-c3ccc(F)cc3)ncn2C2CCNCC2)n1`, the inhibition in assay [1] is -1.14% and -1.16%; in assay [2], 0.24% and -0.14%; in assay [3], 0.89% and 0.97%; in [4], 0.29% and 0.63%; in assay [5] it was 1.43% and 1.29%; in [6] it was -5.67% and 1.15%. Further, the inhibition was -4.19% and 1.96% in [7]; 2.07% and 0.24% in [8]; 11.9% and 2.02% in [9]; -0.13% and 1.41% in assay [10].
Regarding `CC(C)c1ccc(-c2cc(-c3c[nH]nc3-c3ccccn3)ccn2)cc1`, the inhibition in assay [1] is -1.28%; in assay [2], 1.25%; in [3], 1.46%; in [4], 0.18%; in assay [5] it was 0.36%; in assay [6] it was -1.5%. For the same compound, the inhibition is 1.16% in [7], 0.9% in assay [8], -0.14% in [9] and 0.15% in [10].
`COc1ccc2ncn(-c3cc(O[C@H](C)c4ccccc4C(F)(F)F)c(C(N)=O)s3)c2c1`: the inhibition in [1] was -1.57%; in [2] it was 0.47%; in assay [3], 2.89%; in assay [4] it was 0.13%; in [5] it was 1.21%; in assay [6] it was -4.17%. Further, the inhibition in assay [7] is -1.08%; in assay [8] it was 0.34%; in assay [9], 5.08%; in assay [10], -0.05%.
As for `NS(=O)(=O)c1ccc(N/N=C2\C(=O)Nc3ccc(C(=O)NCc4ccncc4)cc32)cc1`, the inhibition in assay [1] is 96.3%; in assay [2], 14%; in [3] it was 52.3%; in assay [4], 47.7%; in assay [5] it was 79.1%; in assay [6] it was 8.64%. Moreover, the inhibition was determined as 58.6% in assay [7], 2.87% in [8], 36.8% in assay [9] and 1.92% in assay [10].
For `COc1cc(Nc2ncc(-c3ccccc3)o2)cc(OC)c1`, the inhibition in [1] is 6.13%; in [2], 3.96%; in [3] it was 14.9%; in assay [4], -0.03%; in [5], 6.57%; in assay [6], 4.07%. The inhibition is 29.8% in [7], 2.97% in assay [8], 2.12% in [9] and 0.59% in [10].
On to `Cc1ccc(-c2cc3c(NC(=O)C4CC4)ncnc3o2)cc1`, for which the inhibition in assay [1] was -0.64%; in assay [2], 3.36%; in assay [3], 4.97%; in assay [4] it was 1.87%; in assay [5] it was 3.17%; in [6], 1.55%. The inhibition was 3.23% in assay [7], -0.87% in assay [8], 6.08% in assay [9] and 2.11% in [10].
Turning to `CCN1CCC(C(=O)Nc2n[nH]c3nnc(-c4cccc(F)c4F)cc23)CC1`, the inhibition in [1] was 16.7%; in assay [2], 5.92%; in [3] it was 36.6%; in assay [4], 2.96%; in assay [5], 14.1%; in assay [6] it was 5.64%. Moreover, the inhibition in assay [7] is 28.9%; in assay [8] it was -0.21%; in assay [9] it was 2.56%; in assay [10] it was 1.25%.
